Shown are actives, neighbours in structure and some others; about 2.4% of the full set was active somewhere.
CHO-K1 Ca antag: M1 antagonist counterscreen hit in parental CHO-K1 cells; ATP-induced calcium, Fluo-8 fluorescence; inhibition, % at 3 µM; 0.6% of 360,000 active; AID 602250;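 active means inhibition above a per-plate cutoff, the plate's mean sample inhibition plus 3 SD, cut at about 24% in these data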
M1 ag: activates human CHRM1 receptor. CHO-K1 hM1, Fluo-8 calcium fluorescence, agonist mode; 0% DMSO, 100% acetylcholine EC100. activation, % at 3 µM. 0.33% of 360,000 active;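 active means activation above the run's mean compound activation plus 3 SD, cut at about 16% in these data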;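 further: peak over basal fluorescence ratio within a 140 s kinetic read after compound addition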
Target sequence (P11229 whole entry, looked up): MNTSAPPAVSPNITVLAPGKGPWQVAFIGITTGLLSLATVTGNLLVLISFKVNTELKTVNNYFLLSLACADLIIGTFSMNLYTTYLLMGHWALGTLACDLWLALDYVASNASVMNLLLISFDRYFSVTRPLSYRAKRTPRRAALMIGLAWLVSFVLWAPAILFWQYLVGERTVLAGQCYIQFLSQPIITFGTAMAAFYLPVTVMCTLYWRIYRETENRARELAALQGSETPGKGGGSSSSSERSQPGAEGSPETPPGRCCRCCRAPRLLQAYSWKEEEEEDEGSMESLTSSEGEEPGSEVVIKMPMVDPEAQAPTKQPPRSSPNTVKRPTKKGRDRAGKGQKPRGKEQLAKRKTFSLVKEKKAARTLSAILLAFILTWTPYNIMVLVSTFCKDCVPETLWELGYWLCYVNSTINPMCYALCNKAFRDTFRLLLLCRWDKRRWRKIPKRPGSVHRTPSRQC
CHO-K1 Ca PAM: M1 PAM counterscreen hit in parental CHO-K1 cells; ATP EC20, Fluo-8 calcium fluorescence; 0% at ATP EC20, 100% at ATP max; activation, % at 3 µM; 0.02% of 360,000 active; AID 602247;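 active means activation above the run cutoff, the mean activation of all test compounds plus 3 SD, cut at about 40% in these data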;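 further: peak over basal fluorescence ratio in a 140 s read after ATP addition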
M1 ag parental: nonselective activator or artifact in parental CHO-K1 cells; Fluo-8 calcium fluorescence; scaled to maximal ATP response, vehicle zero; activation, % at 3 µM; 0.48% of 360,000 active; AID 602248; in the data active means activation above about 15%;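 further: untransfected CHO-K1 host cells lacking M1 receptor as counterscreen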
CHRM1 antagonist: human CHRM1 antagonism. AID 588852. inhibition, % at 3 µM. CHO-K1 hM1, Fluo-8 calcium fluorescence, ACh EC80 antagonist. 1.3% of 360,000 active. P11229;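 active means percent inhibition above its own plate's cutoff, namely the mean of that plate's compound wells plus 3 SD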;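 further: peak over basal fluorescence ratio during 140 s after agonist addition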
CHRM1 PAM: human CHRM1 positive allosteric modulation. P11229. CHO-K1 hM1, Fluo-8 calcium fluorescence, ACh EC20; 0% = ACh EC20, 100% = maximal ACh. activation, % at 3 µM. 0.088% of 360,000 active; in the data active means activation above about 19%, passing the limit was not always enough
Numbers stand for hits.

What do the screens show for `CCOC(=O)c1c(-c2ccccc2)csc1NC(=O)/C(C#N)=C/c1ccc(OC)c(OC)c1`?
CHO-K1 Ca antag: inactive; M1 ag: inactive; CHO-K1 Ca PAM: inactive; M1 ag parental: inactive; CHRM1 antagonist: inactive; CHRM1 PAM: inactive

What do the screens show for `O=C(c1ccco1)N1CCN(C(=O)c2ccco2)CC1`?
CHO-K1 Ca antag: inactive; M1 ag: inactive; CHO-K1 Ca PAM: inactive; M1 ag parental: inactive; CHRM1 antagonist: inactive; CHRM1 PAM: inactive

Results for COc1ccc(C(CNC(=O)Cc2c(F)cccc2Cl)N2CCCCC2)cc1 (stereo not given) ?
CHO-K1 Ca antag: inactive; M1 ag: inactive; CHO-K1 Ca PAM: inactive; M1 ag parental: inactive; CHRM1 antagonist: 68; CHRM1 PAM: inactive

Results for COc1ccc(C(=O)N2CCCC(Nc3ccc(F)cc3)C2)c(OC)c1 (stereo not given) ?
CHO-K1 Ca antag: inactive; M1 ag: inactive; CHO-K1 Ca PAM: inactive; M1 ag parental: inactive; CHRM1 antagonist: inactive; CHRM1 PAM: inactive

Results for CC(CN1CCCCC1)OC(=O)C1c2ccccc2Oc2ccccc21 (stereo not given) ?
CHO-K1 Ca antag: inactive; M1 ag: inactive; CHO-K1 Ca PAM: inactive; M1 ag parental: inactive; CHRM1 antagonist: 86.8; CHRM1 PAM: inactive

Results for Cc1cccc(Nc2nc(N)nc(N)c2N=O)c1 ?
CHO-K1 Ca antag: inactive; M1 ag: 24; CHO-K1 Ca PAM: inactive; M1 ag parental: 29; CHRM1 antagonist: inactive; CHRM1 PAM: inactive

How did O=C1c2ccccc2C(=O)N1CC(=O)N1c2ccccc2Sc2ccc(C(F)(F)F)cc21 do in these assays?
CHO-K1 Ca antag: inactive; M1 ag: inactive; CHO-K1 Ca PAM: inactive; M1 ag parental: inactive; CHRM1 antagonist: inactive; CHRM1 PAM: inactive

How did CC(=O)c1c(C)[nH]c(C(=O)CSc2nnc(C)s2)c1C do in these assays?
CHO-K1 Ca antag: inactive; M1 ag: inactive; CHO-K1 Ca PAM: inactive; M1 ag parental: inactive; CHRM1 antagonist: inactive; CHRM1 PAM: inactive

How did CC(C)NC(=O)N1CC(c2ccccc2)C(c2ccc(Cl)cc2)=N1 (stereo not given) do in these assays?
CHO-K1 Ca antag: inactive; M1 ag: inactive; CHO-K1 Ca PAM: inactive; M1 ag parental: inactive; CHRM1 antagonist: 35; CHRM1 PAM: inactive

What do the screens show for `O=C(CCN1C(=O)C2CC=CCC2C1=O)Nc1ccc(S(=O)(=O)N2CCCCC2)cc1` (stereo not given)?
CHO-K1 Ca antag: inactive; M1 ag: inactive; CHO-K1 Ca PAM: inactive; M1 ag parental: inactive; CHRM1 antagonist: inactive; CHRM1 PAM: inactive

How did CCN(CC)CCN(C(=O)c1ccc([N+](=O)[O-])cc1)c1nc2ccc(OC)cc2s1 do in these assays?
CHO-K1 Ca antag: inactive; M1 ag: inactive; CHO-K1 Ca PAM: inactive; M1 ag parental: inactive; CHRM1 antagonist: inactive; CHRM1 PAM: inactive

What do the screens show for `CC1CCCN(S(=O)(=O)c2ccc(NC(=O)CNC3CCCC3)cc2)C1` (stereo not given)?
CHO-K1 Ca antag: inactive; M1 ag: inactive; CHO-K1 Ca PAM: inactive; M1 ag parental: inactive; CHRM1 antagonist: inactive; CHRM1 PAM: inactive

Results for O=C(Cc1ccc(Cl)cc1)Nc1ccncc1 ?
CHO-K1 Ca antag: inactive; M1 ag: inactive; CHO-K1 Ca PAM: inactive; M1 ag parental: inactive; CHRM1 antagonist: inactive; CHRM1 PAM: inactive

What do the screens show for `O=C(COc1cccc([N+](=O)[O-])c1)NN1C(=O)c2ccccc2C1=O`?
CHO-K1 Ca antag: inactive; M1 ag: inactive; CHO-K1 Ca PAM: inactive; M1 ag parental: inactive; CHRM1 antagonist: inactive; CHRM1 PAM: inactive

Results for COc1cc(/C=N/OCC(=O)Nc2cc(C)on2)ccc1OCc1ccccc1 ?
CHO-K1 Ca antag: inactive; M1 ag: inactive; CHO-K1 Ca PAM: inactive; M1 ag parental: 20; CHRM1 antagonist: inactive; CHRM1 PAM: inactive

Results for Cc1cc(C)nc(NN2C(=O)/C(=C/c3ccccc3)SC2=S)n1 ?
CHO-K1 Ca antag: inactive; M1 ag: inactive; CHO-K1 Ca PAM: inactive; M1 ag parental: inactive; CHRM1 antagonist: inactive; CHRM1 PAM: inactive

Results for CN(C)CC(O)COc1cc2ccccc2cc1C(=O)N1CCCCC1 (stereo not given) ?
CHO-K1 Ca antag: inactive; M1 ag: inactive; CHO-K1 Ca PAM: inactive; M1 ag parental: inactive; CHRM1 antagonist: 33; CHRM1 PAM: inactive

What do the screens show for `O=C(c1ccc(OC2CCN(C/C=C/c3ccc(F)cc3)CC2)cc1)N1CCCC1`?
CHO-K1 Ca antag: inactive; M1 ag: inactive; CHO-K1 Ca PAM: inactive; M1 ag parental: inactive; CHRM1 antagonist: 55; CHRM1 PAM: inactive

How did CC(C)(C)Cc1c(-c2ccccc2)nc2ccc(Cl)cn12 do in these assays?
CHO-K1 Ca antag: inactive; M1 ag: inactive; CHO-K1 Ca PAM: inactive; M1 ag parental: inactive; CHRM1 antagonist: 27; CHRM1 PAM: inactive

What do the screens show for `Cc1cc(Br)ccc1OCCCCN1CCC(C)CC1`?
CHO-K1 Ca antag: inactive; M1 ag: inactive; CHO-K1 Ca PAM: inactive; M1 ag parental: inactive; CHRM1 antagonist: 52.9; CHRM1 PAM: inactive

Results for Cc1cc(C)c(NN=c2c(=O)c3ccccc3c2=O)c(C)c1 ?
CHO-K1 Ca antag: inactive; M1 ag: inactive; CHO-K1 Ca PAM: inactive; M1 ag parental: inactive; CHRM1 antagonist: 34.5; CHRM1 PAM: inactive

What do the screens show for `COc1ccc(-c2c[n+]3c(n2-c2ccccc2)SCC3)cc1`?
CHO-K1 Ca antag: inactive; M1 ag: inactive; CHO-K1 Ca PAM: inactive; M1 ag parental: inactive; CHRM1 antagonist: 62; CHRM1 PAM: inactive

What do the screens show for `C[C@@]12C(=O)Nc3ccc(Cl)cc3C(=O)N1[C@H]1c3cc(Cl)ccc3OC[C@@H]1[C@@H]2c1ccccc1`?
CHO-K1 Ca antag: inactive; M1 ag: inactive; CHO-K1 Ca PAM: inactive; M1 ag parental: inactive; CHRM1 antagonist: inactive; CHRM1 PAM: inactive

What do the screens show for `CCc1nc(SCC(=O)NCCc2ccccc2)c2oc3ccccc3c2n1`?
CHO-K1 Ca antag: inactive; M1 ag: inactive; CHO-K1 Ca PAM: inactive; M1 ag parental: inactive; CHRM1 antagonist: inactive; CHRM1 PAM: inactive

What do the screens show for `Cc1nc2ccc(Cl)cc2c(-c2ccccc2Cl)c1CC(=O)O`?
CHO-K1 Ca antag: inactive; M1 ag: inactive; CHO-K1 Ca PAM: inactive; M1 ag parental: inactive; CHRM1 antagonist: inactive; CHRM1 PAM: inactive

How did CCc1ccccc1OCCCCN1CCCCC1 do in these assays?
CHO-K1 Ca antag: inactive; M1 ag: inactive; CHO-K1 Ca PAM: inactive; M1 ag parental: inactive; CHRM1 antagonist: 36; CHRM1 PAM: inactive

Results for COc1ccccc1Cc1c(C(C)(C)C)nc2c3ccccc3ccn12 ?
CHO-K1 Ca antag: inactive; M1 ag: inactive; CHO-K1 Ca PAM: inactive; M1 ag parental: inactive; CHRM1 antagonist: inactive; CHRM1 PAM: inactive

What do the screens show for `Cn1c(CCN2CCN(c3ccc(F)cc3)CC2)nc2cc(NC(=O)c3ccco3)ccc21`?
CHO-K1 Ca antag: inactive; M1 ag: inactive; CHO-K1 Ca PAM: inactive; M1 ag parental: inactive; CHRM1 antagonist: 27; CHRM1 PAM: inactive

How did O=C(N/N=C/c1cccnc1)c1cc(-c2ccc(Br)cc2)nc2ccccc12 do in these assays?
CHO-K1 Ca antag: inactive; M1 ag: inactive; CHO-K1 Ca PAM: inactive; M1 ag parental: inactive; CHRM1 antagonist: inactive; CHRM1 PAM: inactive

Assay outcomes (PubChem BioAssay)
